The source of these data is ChEMBL document CHEMBL4296182, “CO-ADD screening of NIH NCI Diversity Set V”.

This experiment relates to Escherichia coli. As to the kind of experiment: Antibacterial activity against Escherichia coli ATCC 25922 (CO-ADD:GN_001); MIC in CAMBH media using NBS plates, by Resazurin F(560/590). The experiment is classed as functional. The following applies: Concentration 20 uM, ASSAY_TEST Inhibition of Bacterial Growth, detection method Resazurin, Fluorescence (ex560/em590), MEDIA CAMHB, plate type 384well, CORNING #3640, time 18 hr. (In general: The colour change of resazurin is a common sign of viable cells or microbes.)
For the compound `CC(=O)OCc1cc(-c2nc3ccccc3nc2O)nn1-c1ccc(Cl)cc1`, the Inhibition (usually the drop in the measured response relative to a control, in per cent) is given as -18.97%. `Cc1n[nH]c2nc(N)nn2c1=O`: the Inhibition turned out to be 10.78%. As to `Cc1ccc(/N=N/c2c(O)c3ccccc3[nH]c2=O)c(S(=O)(=O)N(C)C)c1`, the Inhibition was 9.06%. The value for `Cc1ccc(/N=N\c2c(O)ccc3[nH]nnc23)cc1` was 4.02%. Turning to `O=C(O)c1ccccc1-c1ccccc1C(=O)Nc1ccc2c(c1)nc(O)c1ccccc12`, the Inhibition is 10.96%. With `CC(C)NC(=O)Nc1cccc(Cl)c1`, the Inhibition was 6.41%. Consider `COC1OCC(O)C(NC(=O)N(C)N=O)C1O` (stereo not drawn), for which the Inhibition is -7.74%. Regarding `CCOC(CNCc1cc(C)c2[nH]c3ccccc3c2c1C)OCC`, the Inhibition is recorded as 3.76%. Regarding `O=C(c1ccc(O)cc1)c1ccc(C(=O)c2ccc(O)cc2)cc1`, the Inhibition was 2.65%. On to `CCN(CC)Cc1cc2[nH]c3c4ccc(Cl)cc4ncc3c2cc1OC`, for which the Inhibition is -2.05%. On to `OC(COc1cccc2ccccc12)CN1CCN(c2ccccc2Cl)CC1` (stereo not drawn), for which the Inhibition is recorded as -13.55%. The value for `CC(=O)OCCN1c2ccccc2Sc2cnccc21` was -8.04%; that for `Cc1ccc(C2C=CC(C#N)=CN2Cc2ccccc2)cc1` (stereo not drawn) was 11.73%; that for `c1ccc(-c2nc[nH]c2-c2ccccc2)cc1` was 11.94%. Regarding `COc1cccc2c1C(CO)N1C(C#N)C3CC(C(=O)O)C(C1C2)N3C` (stereo not drawn), the Inhibition was -1.99%.

With `CC(=O)Nc1ccc(S(=O)(=O)N/N=c2/sc3ccccc3n2C)cc1N`, the Inhibition is reported as 3.58%. Take `COc1cc(-c2ccc(NC(=O)NC3CC3)c(OC)c2)ccc1NC(=O)NC1CC1`: the Inhibition is reported as 13.19%. Consider `CCCc1cc(=O)oc2c3c(c4c(c12)OC(C)(C)C=C4)OC(C)[C@H](C)[C@@H]3O` (stereo partly drawn), for which the Inhibition came out at 11.63%.
